Experimental data as given in PubChem BioAssay AID1159580 (chemical genetic matrix, 2015).
Where “and” joins values, the source holds several entries; their conditions need not be identical. Identical values can stand only once. In all, about 5,500 compounds went through this assay and about 2,000 (36%) were called active. Another 18% or so got no clear call; they are omitted. No stated cut-off is given here; in the data, active means normalized growth mostly below about 0.91 (no sharp cut-off); inconclusive means no clear call, values can overlap the other calls; inactive means mostly above about 0.92. The list shows a part of the results.

Assay: chemical genetic growth profiling, strain panel (AID 1159580);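 further: tested at 20 µM; growth read once vehicle control cultures reached saturation at 30 °C; 1 = growth at the plate median or of vehicle wells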
Conditions: S. cerevisiae deletion strains, growth OD

Measured: normalized growth

CCOC(N)=O
inactive: locus YAL013W, strain DEP1, stronger effect = lower value 0.999 | locus YAL021C, strain ccr4, stronger effect = lower value 0.989 | locus YAL026C, strain drs2, stronger effect = lower value 1 | locus YAL030W, strain snc1, stronger effect = lower value 0.994 | locus YBL061C, strain skt5, stronger effect = lower value 0.997 | locus YBR009C, strain hhf1, stronger effect = lower value 0.987 | locus YBR021W, strain FUR4, stronger effect = lower value 0.97 | locus YBR023C, strain chs3, stronger effect = lower value 0.993 | locus YBR171W, strain sec66, stronger effect = lower value 0.99 | locus YBR229C, strain ROT2, stronger effect = lower value 0.999 | locus YBR231C, strain swc5, stronger effect = lower value 0.995 | locus YBR279W, strain paf1, stronger effect = lower value 0.991 | locus YCL011C, strain gbp2, stronger effect = lower value 0.988 | locus YCL016C, strain dcc1, stronger effect = lower value 1 | locus YCL029C, strain bik1, stronger effect = lower value 1.01 | locus YCL061C, strain MRC1, stronger effect = lower value 0.995 | locus YCL069W, strain vba3, stronger effect = lower value 0.997 | locus YCR088W, strain abp1, stronger effect = lower value 1 | locus YDL005C, strain med2, stronger effect = lower value 0.986 | locus YDL035C, strain GPR1, stronger effect = lower value 1.01 | locus YDL040C, strain nat1, stronger effect = lower value 0.989 | locus YDL074C, strain BRE1, stronger effect = lower value 1 | locus YDL101C, strain DUN1, stronger effect = lower value 1 | locus YDL134C, strain PPH21, stronger effect = lower value 1.01 | locus YDL185W, strain tfp1, stronger effect = lower value 1.01 | locus YDL192W, strain arf1, stronger effect = lower value 1.01 | locus YDR001C, strain nth1, stronger effect = lower value 1 | locus YDR069C, strain doa4, stronger effect = lower value 0.985 | locus YDR101C, strain arx1, stronger effect = lower value 1 | locus YDR137W, strain rgp1, stronger effect = lower value 1.01 | locus YDR150W, strain NUM1, stronger effect = lower value 1 | locus YDR159W, strain sac3, stronger effect = lower value 0.984 | locus YDR162C, strain NBP2, stronger effect = lower value 0.973 | locus YDR195W, strain ref2 0.933 | locus YDR297W, strain sur2, stronger effect = lower value 0.992 | locus YDR318W, strain mcm21, stronger effect = lower value 1.02 | locus YDR334W, strain swr1, stronger effect = lower value 1 | locus YDR335W, strain msn5, stronger effect = lower value 0.997 | locus YDR388W, stronger effect = lower value 1.01 | locus YDR392W, strain spt3, stronger effect = lower value 0.997 | locus YDR502C, strain sam2, stronger effect = lower value 1 | locus YEL003W, strain gim4, stronger effect = lower value 0.997 | locus YEL037C, strain rad23, stronger effect = lower value 1.01 | locus YEL061C, strain CIN8 (second series), stronger effect = lower value 1.01 | locus YEL061C, strain CIN8, stronger effect = lower value 1 | locus YER015W, strain faa2, stronger effect = lower value 0.993 | locus YER016W, strain bim1, stronger effect = lower value 0.997 | locus YER110C, stronger effect = lower value 1.01 | locus YER111C, strain swi4, stronger effect = lower value 0.995 | locus YER155C, strain BEM2 (second series), stronger effect = lower value 0.994 | locus YER155C, strain BEM2, stronger effect = lower value 1 | locus YER167W, strain BCK2, stronger effect = lower value 1.01 | locus YFR010W, strain ubp6, stronger effect = lower value 0.997 | locus YGL078C, strain dbp3, stronger effect = lower value 1.01 | locus YGL086W, strain mad1, stronger effect = lower value 1.01 | locus YGL167C, strain pmr1, stronger effect = lower value 0.987 | locus YGL173C, strain kem1, stronger effect = lower value 0.982 | locus YGL227W, strain vid30, stronger effect = lower value 0.983 | locus YGL240W, strain doc1, stronger effect = lower value 0.982 | locus YGL248W, strain PDE1, stronger effect = lower value 1 | locus YGL253W, strain hxk2, stronger effect = lower value 0.993 | locus YGR078C, strain PAC10, stronger effect = lower value 0.991 | locus YGR135W, strain pre9, stronger effect = lower value 0.991 | locus YGR229C, strain SMI1, stronger effect = lower value 0.985 | locus YGR252W, strain gcn5, stronger effect = lower value 1.08 | locus YHR013C, strain ard1, stronger effect = lower value 0.975 | locus YHR027C, strain rpn1, stronger effect = lower value 0.997 | locus YHR030C, strain SLT2, stronger effect = lower value 1.01 and 0.987 | locus YHR079C, strain IRE1 (second series), stronger effect = lower value 1.01 | locus YHR079C, strain IRE1, stronger effect = lower value 0.983 | locus YHR094C, strain hxt1, stronger effect = lower value 1 | locus YHR129C, strain ARP1, stronger effect = lower value 1.01 | locus YHR142W, strain chs7, stronger effect = lower value 0.995 | locus YHR200W, strain rpn10, stronger effect = lower value 1.01 | locus YIL066C, strain RNR3, stronger effect = lower value 1.03 | locus YIL073C, strain SPO22, stronger effect = lower value 1.06 | locus YIL125W, strain kgd1, stronger effect = lower value 1 | locus YIR030C, strain dcg1, stronger effect = lower value 1 | locus YJL092W, strain hpr5, stronger effect = lower value 0.995 | locus YJL095W, strain BCK1 (second series), stronger effect = lower value 0.992 | locus YJL095W, strain BCK1, stronger effect = lower value 1.01 and 0.996 | locus YJL115W, strain asf1, stronger effect = lower value 0.999 | locus YJL129C, strain trk1, stronger effect = lower value 1 | locus YJL134W, strain LCB3, stronger effect = lower value 1.01 | locus YJL154C, strain vps35, stronger effect = lower value 1 | locus YJL164C, strain tpk1, stronger effect = lower value 0.991 | locus YJL166W, strain qcr8, stronger effect = lower value 0.99 | locus YJL168C, strain set2, stronger effect = lower value 1.02 | locus YJL187C, strain SWE1 (second series), stronger effect = lower value 1.02 | locus YJL187C, strain SWE1, stronger effect = lower value 0.997 | locus YJR043C, strain POL32, stronger effect = lower value 1.02 | locus YJR066W, strain TOR1, stronger effect = lower value 0.959
